Source: the supplement of paper PMC11732987, “Enantioselective OTUD7B fragment discovery through chemoproteomics screening and high-throughput optimisation” (Communications Chemistry, 2025)

Experiments:
Assay in all cases: log2 ratio of Biotin-Ahx-Ub-VS probe labelling (fragment/DMSO); higher = less target engagement (more negative = stronger competition), active = hit call of the paper (q ≤ 0.05, log2 ratio ≤ -1)
Details in all cases: compound concentration: 200 uM; treatment time: 3 h
USP19 = biological target: T1, USP19 (UniProt O94966)
T1 sequence (whole entry): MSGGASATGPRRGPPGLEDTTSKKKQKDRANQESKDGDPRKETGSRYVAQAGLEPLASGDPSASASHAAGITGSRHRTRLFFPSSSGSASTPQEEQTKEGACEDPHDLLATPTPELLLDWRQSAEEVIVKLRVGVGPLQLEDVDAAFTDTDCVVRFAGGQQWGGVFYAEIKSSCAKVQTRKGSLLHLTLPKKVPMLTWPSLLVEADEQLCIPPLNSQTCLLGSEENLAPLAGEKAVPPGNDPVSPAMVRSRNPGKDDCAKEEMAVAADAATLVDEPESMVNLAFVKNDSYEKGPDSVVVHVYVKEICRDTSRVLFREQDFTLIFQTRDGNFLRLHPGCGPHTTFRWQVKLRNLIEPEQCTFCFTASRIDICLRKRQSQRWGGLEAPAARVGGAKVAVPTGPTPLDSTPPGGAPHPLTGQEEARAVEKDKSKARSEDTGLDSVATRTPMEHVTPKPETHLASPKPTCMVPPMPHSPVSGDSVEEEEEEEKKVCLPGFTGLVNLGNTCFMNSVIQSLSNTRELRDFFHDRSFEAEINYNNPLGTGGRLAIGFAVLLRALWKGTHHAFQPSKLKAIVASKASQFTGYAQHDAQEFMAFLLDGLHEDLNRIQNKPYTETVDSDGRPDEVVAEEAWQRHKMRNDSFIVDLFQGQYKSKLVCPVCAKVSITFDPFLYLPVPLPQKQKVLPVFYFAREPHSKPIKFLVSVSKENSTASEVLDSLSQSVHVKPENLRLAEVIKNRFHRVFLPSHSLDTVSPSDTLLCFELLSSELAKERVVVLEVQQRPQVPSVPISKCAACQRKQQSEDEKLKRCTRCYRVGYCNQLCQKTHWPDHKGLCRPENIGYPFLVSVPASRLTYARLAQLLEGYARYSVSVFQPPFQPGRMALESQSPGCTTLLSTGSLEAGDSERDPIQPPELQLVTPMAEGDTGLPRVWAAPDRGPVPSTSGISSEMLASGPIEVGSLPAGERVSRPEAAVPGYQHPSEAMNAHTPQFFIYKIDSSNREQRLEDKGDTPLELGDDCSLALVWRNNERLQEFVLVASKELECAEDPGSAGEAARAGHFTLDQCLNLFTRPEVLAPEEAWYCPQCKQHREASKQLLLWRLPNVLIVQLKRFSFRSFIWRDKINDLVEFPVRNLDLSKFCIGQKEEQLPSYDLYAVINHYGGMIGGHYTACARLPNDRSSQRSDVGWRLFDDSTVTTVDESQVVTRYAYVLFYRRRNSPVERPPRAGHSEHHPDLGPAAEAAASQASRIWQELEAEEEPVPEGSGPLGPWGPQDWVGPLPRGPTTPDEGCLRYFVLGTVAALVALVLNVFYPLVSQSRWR
Method in brief: (§1)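 Labelled DUBs from HEK293T lysate were NeutrAvidin-enriched, digested with LysC and trypsin, and run by diaPASEF LC-MS/MS. Before that, each 495 µg sample in Tris/CHAPS/IGEPAL buffer with protease inhibitors was treated in triplicate with fragment at 200 µM or vehicle for 3 h, then with Biotin-Ahx-Ub-VS at 0.5 µM final for 1 h. Values are average log2 ratios of fragment over vehicle by unpaired t-test, based on global-median-normalised Spectronaut label-free quantities from proteins with ≥2 unique peptides.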

USP22 = biological target: T2, USP22 (UniProt Q9UPT9)
T2 sequence (whole entry): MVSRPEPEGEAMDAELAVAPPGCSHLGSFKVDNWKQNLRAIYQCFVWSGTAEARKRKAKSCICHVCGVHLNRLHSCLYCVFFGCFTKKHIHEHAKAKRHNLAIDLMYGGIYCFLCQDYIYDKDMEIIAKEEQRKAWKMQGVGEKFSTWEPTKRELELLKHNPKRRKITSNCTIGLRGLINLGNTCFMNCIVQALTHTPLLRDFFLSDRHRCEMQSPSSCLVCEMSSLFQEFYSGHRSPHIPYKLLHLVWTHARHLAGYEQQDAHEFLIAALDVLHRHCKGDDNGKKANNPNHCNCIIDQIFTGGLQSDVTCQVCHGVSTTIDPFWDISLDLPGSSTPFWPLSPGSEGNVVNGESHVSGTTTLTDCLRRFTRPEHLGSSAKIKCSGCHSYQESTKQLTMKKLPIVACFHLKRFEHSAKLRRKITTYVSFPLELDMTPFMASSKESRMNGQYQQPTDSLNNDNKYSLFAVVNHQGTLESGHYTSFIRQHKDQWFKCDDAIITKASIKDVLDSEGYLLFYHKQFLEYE
Method in brief: as §1

USP24 = USP24 (UniProt Q9UPU5)
USP24, sequence (Q9UPU5 whole entry): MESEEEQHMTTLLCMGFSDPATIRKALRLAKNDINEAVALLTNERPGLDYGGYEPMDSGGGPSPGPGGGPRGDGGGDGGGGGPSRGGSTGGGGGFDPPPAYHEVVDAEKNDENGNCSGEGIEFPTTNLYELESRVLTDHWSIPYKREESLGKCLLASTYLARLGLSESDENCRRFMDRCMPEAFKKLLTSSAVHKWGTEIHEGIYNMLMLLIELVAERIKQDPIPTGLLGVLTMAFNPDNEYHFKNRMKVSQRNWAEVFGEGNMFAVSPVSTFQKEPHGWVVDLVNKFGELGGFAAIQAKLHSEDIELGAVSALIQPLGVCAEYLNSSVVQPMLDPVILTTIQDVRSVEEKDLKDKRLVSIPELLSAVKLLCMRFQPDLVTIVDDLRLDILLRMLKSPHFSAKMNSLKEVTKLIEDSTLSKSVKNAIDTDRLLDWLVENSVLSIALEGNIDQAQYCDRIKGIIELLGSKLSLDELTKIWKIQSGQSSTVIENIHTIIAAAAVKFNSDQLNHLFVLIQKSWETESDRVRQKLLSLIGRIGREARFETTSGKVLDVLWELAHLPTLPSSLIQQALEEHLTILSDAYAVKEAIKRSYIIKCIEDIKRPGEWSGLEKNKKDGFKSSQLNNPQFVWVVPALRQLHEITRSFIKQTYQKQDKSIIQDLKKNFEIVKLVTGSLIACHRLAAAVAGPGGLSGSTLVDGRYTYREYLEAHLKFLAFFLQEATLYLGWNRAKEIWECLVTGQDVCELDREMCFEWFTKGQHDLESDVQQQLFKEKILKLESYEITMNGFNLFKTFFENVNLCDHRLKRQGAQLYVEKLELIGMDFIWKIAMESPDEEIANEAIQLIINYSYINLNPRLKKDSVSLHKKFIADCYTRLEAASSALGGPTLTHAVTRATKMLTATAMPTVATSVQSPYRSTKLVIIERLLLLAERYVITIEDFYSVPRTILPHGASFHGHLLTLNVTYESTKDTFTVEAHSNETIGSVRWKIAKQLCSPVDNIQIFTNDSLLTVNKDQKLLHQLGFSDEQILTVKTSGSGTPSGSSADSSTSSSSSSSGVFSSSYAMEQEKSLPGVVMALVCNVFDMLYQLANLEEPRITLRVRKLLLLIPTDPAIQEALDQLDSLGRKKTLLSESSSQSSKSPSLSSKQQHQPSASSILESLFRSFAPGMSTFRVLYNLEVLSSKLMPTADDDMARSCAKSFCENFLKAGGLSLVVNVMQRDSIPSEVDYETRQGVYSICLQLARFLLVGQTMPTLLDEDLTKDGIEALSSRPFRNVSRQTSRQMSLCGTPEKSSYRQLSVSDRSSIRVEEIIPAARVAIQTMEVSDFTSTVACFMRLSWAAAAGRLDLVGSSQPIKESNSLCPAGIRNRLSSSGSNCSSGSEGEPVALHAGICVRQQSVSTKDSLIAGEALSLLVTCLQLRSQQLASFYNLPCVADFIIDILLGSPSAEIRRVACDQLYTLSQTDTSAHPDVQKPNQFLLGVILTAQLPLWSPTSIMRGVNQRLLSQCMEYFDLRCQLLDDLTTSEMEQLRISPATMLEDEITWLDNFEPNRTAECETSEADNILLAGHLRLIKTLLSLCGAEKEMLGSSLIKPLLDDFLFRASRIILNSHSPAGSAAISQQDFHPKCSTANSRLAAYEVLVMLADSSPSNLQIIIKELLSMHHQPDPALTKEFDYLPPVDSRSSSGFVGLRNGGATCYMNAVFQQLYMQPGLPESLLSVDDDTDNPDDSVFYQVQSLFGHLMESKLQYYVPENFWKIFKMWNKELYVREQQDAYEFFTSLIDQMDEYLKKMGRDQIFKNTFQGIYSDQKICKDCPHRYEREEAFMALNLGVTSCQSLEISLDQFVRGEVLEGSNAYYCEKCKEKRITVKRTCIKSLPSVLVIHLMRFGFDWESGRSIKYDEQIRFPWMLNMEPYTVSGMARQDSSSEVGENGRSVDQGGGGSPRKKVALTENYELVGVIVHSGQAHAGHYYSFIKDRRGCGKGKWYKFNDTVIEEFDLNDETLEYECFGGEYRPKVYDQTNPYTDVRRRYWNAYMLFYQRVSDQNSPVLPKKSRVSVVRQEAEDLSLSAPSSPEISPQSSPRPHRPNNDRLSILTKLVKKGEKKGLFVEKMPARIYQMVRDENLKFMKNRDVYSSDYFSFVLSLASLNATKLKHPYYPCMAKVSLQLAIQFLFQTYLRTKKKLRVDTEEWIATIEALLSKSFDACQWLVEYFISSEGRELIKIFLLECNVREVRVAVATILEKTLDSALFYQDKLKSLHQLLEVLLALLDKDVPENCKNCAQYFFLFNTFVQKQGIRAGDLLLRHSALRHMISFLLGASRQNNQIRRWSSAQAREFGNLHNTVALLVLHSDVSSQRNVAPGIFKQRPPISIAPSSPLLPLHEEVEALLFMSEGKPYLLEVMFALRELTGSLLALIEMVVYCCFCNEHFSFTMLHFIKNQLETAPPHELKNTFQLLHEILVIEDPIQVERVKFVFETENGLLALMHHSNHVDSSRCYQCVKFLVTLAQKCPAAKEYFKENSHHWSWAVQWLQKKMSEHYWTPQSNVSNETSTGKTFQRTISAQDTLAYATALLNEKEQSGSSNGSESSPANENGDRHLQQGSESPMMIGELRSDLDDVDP
Method in brief: as §1

USP25 = biological target: T3, USP25 (UniProt Q9UHP3)
T3 sequence (whole entry): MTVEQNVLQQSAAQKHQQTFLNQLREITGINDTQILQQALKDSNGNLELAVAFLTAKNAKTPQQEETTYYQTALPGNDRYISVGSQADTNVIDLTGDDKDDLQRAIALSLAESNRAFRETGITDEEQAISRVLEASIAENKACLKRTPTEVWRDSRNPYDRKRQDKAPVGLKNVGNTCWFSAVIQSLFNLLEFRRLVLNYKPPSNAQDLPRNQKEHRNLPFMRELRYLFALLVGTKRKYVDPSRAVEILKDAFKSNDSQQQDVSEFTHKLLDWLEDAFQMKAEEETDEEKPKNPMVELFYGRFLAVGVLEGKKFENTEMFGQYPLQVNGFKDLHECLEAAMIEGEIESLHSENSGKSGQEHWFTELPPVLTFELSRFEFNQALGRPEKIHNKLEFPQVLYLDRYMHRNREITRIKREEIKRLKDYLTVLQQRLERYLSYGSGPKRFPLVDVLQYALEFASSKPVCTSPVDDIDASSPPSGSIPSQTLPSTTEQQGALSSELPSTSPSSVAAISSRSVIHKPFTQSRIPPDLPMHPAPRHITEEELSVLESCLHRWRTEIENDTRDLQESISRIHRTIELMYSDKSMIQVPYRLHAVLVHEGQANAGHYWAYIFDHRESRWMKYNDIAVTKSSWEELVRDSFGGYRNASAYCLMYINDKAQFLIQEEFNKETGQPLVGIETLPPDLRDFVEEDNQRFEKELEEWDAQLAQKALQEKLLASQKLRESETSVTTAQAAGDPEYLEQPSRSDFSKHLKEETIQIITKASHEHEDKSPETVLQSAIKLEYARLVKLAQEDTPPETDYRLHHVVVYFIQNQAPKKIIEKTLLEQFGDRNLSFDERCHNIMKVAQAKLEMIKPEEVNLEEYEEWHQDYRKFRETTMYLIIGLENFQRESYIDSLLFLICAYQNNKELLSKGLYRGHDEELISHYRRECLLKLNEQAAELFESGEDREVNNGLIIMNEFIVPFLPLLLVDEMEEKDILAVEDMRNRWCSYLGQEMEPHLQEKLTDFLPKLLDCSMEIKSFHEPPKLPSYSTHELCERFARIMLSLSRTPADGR
Method in brief: as §1

USP28 = biological target: T4, USP28 (UniProt Q96RU2)
T4 sequence (whole entry): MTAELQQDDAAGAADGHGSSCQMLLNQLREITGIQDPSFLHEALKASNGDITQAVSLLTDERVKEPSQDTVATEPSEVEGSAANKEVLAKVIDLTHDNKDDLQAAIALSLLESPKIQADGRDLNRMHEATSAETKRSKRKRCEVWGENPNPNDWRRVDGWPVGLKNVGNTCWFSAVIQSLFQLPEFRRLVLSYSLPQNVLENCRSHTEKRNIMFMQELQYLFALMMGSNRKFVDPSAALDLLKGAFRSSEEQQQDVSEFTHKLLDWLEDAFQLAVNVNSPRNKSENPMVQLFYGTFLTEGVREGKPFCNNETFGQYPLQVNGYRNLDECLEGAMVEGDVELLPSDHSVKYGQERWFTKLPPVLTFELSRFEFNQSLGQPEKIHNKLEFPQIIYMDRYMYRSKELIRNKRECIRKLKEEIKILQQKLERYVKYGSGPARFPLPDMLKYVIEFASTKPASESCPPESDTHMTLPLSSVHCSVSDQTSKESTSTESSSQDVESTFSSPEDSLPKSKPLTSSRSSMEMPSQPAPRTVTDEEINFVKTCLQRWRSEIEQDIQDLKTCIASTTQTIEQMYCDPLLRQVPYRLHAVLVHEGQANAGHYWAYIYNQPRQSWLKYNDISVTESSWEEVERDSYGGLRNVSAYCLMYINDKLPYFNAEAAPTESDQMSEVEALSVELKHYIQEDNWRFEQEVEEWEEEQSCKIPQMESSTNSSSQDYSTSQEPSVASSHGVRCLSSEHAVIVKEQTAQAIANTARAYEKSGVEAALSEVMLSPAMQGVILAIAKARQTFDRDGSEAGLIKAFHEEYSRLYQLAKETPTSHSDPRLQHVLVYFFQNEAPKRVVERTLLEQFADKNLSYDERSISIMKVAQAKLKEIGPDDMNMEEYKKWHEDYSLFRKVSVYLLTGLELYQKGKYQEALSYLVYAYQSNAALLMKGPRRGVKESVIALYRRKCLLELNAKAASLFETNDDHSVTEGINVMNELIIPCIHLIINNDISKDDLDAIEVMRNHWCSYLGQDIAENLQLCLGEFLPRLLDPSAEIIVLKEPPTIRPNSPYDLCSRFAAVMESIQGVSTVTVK
Method in brief: as §1

Measured: log2 ratio of Biotin-Ahx-Ub-VS probe labelling

O=C(CCl)NCCc1ccc2c(c1)OCCO2
inactive: USP19 -0.254 | USP22 0.0144 | USP24 -0.665 | USP25 -0.794 | USP28 -0.745
